Source: article PMC11006913

How the values were obtained:
Assay in all cases: PBM; 200 nM protein, PBS
Conditions in all cases: dsDNA, one strand shown
NKX2-5 = NKX2-5 (Homo sapiens, UniProt P52952 125-210)
VENTX = target: T1, VENTX (Homo sapiens, UniProt O95231 78-163, R121Q)
T1 sequence: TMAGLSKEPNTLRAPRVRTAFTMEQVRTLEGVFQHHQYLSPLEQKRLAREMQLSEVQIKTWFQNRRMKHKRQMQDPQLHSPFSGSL

HOXA4 [1] = target: HOXA4 (Homo sapiens, UniProt Q00056 201-287, W262R)
HOXA7 [2] = target: HOXA7 (Homo sapiens, UniProt P31268 116-202)
ALX4 [3] = target: ALX4 (Homo sapiens, UniProt Q9H161 200-286)
PRRX1 [4] = target: PRRX1 (Homo sapiens, UniProt P54821 80-166, F113S)
HOXB6 [5] = target: HOXB6 (Homo sapiens, UniProt P17509 132-218, K202E)
ALX4 [6] = target: ALX4 (Homo sapiens, UniProt Q9H161 200-286, Q225E)
HOXA2 = HOXA2 (Homo sapiens, UniProt O43364 129-215, R185T)
ALX1 [7] = target: ALX1 (Homo sapiens, UniProt Q15699 118-204, L144V)
ALX1 [8] = target: ALX1 (Homo sapiens, UniProt Q15699 118-204, L144R)
HOXA4 [9] = target: HOXA4 (Homo sapiens, UniProt Q00056 201-287)
MSX2 = MSX2 (Homo sapiens, UniProt P35548 130-214)
VAX1 [10] = target: VAX1 (Homo sapiens, UniProt Q5SQQ9 86-172, T142I)
HOXA7 [11] = target: HOXA7 (Homo sapiens, UniProt P31268 116-202, W177C)
ALX1 [12] = target: ALX1 (Homo sapiens, UniProt Q15699 118-204)
HOXA4 [13] = target: HOXA4 (Homo sapiens, UniProt Q00056 201-287, W262F)
PRRX1 [14] = target: PRRX1 (Homo sapiens, UniProt P54821 80-166)
VAX1 [15] = target: VAX1 (Homo sapiens, UniProt Q5SQQ9 86-172, K157R)
HOXB6 [16] = target: HOXB6 (Homo sapiens, UniProt P17509 132-218)
Sequence of HOXB6 (Homo sapiens, UniProt P17509 132-218) (P17509 132-218): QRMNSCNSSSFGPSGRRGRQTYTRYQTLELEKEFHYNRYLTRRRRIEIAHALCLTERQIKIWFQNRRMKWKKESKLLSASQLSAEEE

Sequence of NKX2-5 (P52952 125-210): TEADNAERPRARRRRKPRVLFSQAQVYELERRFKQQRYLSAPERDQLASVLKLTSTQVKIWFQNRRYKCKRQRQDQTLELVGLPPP
Sequence of ALX1 (Homo sapiens, UniProt Q15699 118-204) (Q15699 118-204): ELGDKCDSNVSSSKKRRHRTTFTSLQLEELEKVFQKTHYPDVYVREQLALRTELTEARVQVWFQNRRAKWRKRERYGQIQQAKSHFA
Sequence of HOXB6 (Homo sapiens, UniProt P17509 132-218, K202E) (P17509 132-218 K202E): as the sequence (P17509 132-218) above, with K71E counted along it
Sequence of ALX1 (Homo sapiens, UniProt Q15699 118-204, L144V) (Q15699 118-204 L144V): as the sequence (Q15699 118-204) above, with L27V counted along it
Sequence of VAX1 (Homo sapiens, UniProt Q5SQQ9 86-172, K157R) (Q5SQQ9 86-172 K157R): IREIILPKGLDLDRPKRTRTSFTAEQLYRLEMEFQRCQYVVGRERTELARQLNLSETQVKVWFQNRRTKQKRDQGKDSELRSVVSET
Sequence of MSX2 (P35548 130-214): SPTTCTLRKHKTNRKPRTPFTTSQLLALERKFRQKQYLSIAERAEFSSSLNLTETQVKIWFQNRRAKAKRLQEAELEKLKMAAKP
Sequence of HOXA7 (Homo sapiens, UniProt P31268 116-202) (P31268 116-202): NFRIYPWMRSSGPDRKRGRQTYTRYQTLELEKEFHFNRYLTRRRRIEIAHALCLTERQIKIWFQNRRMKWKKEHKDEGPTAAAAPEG
Sequence of HOXA4 (Homo sapiens, UniProt Q00056 201-287) (Q00056 201-287): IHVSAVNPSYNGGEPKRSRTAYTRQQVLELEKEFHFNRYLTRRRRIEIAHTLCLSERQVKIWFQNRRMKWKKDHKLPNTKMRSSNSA
Sequence of PRRX1 (Homo sapiens, UniProt P54821 80-166, F113S) (P54821 80-166 F113S): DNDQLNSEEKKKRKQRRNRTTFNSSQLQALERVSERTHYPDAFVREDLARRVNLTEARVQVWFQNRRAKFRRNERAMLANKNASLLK
Sequence of PRRX1 (Homo sapiens, UniProt P54821 80-166) (P54821 80-166): as the sequence (P54821 80-166 F113S) above, with S34F counted along it
Sequence of ALX4 (Homo sapiens, UniProt Q9H161 200-286) (Q9H161 200-286): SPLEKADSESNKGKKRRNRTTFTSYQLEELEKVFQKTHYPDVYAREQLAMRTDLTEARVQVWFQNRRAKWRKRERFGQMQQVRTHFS
Sequence of HOXA2 (O43364 129-215 R185T): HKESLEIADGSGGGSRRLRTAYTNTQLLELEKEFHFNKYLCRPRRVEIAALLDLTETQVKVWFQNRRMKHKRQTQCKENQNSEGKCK
Sequence of HOXA4 (Homo sapiens, UniProt Q00056 201-287, W262F) (Q00056 201-287 W262F): as the sequence (Q00056 201-287) above, with W62F counted along it
Sequence of HOXA4 (Homo sapiens, UniProt Q00056 201-287, W262R) (Q00056 201-287 W262R): as the sequence (Q00056 201-287) above, with W62R counted along it
Sequence of VAX1 (Homo sapiens, UniProt Q5SQQ9 86-172, T142I) (Q5SQQ9 86-172 T142I): as the sequence (Q5SQQ9 86-172 K157R) above, with T57I, R72K counted along it
Sequence of HOXA7 (Homo sapiens, UniProt P31268 116-202, W177C) (P31268 116-202 W177C): as the sequence (P31268 116-202) above, with W62C counted along it
Sequence of ALX1 (Homo sapiens, UniProt Q15699 118-204, L144R) (Q15699 118-204 L144R): as the sequence (Q15699 118-204) above, with L27R counted along it
Sequence of ALX4 (Homo sapiens, UniProt Q9H161 200-286, Q225E) (Q9H161 200-286 Q225E): as the sequence (Q9H161 200-286) above, with Q26E counted along it

With AGACCGCG the binding signal (NKX2-5) was 8.83 upbm affinity estimate (log intensity, higher = more binding, comparable within an allelic series).

For ACCATGGT, the binding signal (NKX2-5) was 9.06 upbm affinity estimate (log intensity, higher = more binding, comparable within an allelic series).

With CCCTGGGC the binding signal (NKX2-5) was 8.96 upbm affinity estimate (log intensity, higher = more binding, comparable within an allelic series).

In the case of CCCTTGAC, the binding signal (NKX2-5) is reported as 11.1 upbm affinity estimate (log intensity, higher = more binding, comparable within an allelic series).

For GGCTCTTA, the binding signal (NKX2-5) was 11.6 upbm affinity estimate (log intensity, higher = more binding, comparable within an allelic series).

In the case of CACGTCCC, the binding signal (NKX2-5) is reported as 8.96 upbm affinity estimate (log intensity, higher = more binding, comparable within an allelic series).

In the case of GATGAGTA, the binding signal (NKX2-5) is reported as 10.9 upbm affinity estimate (log intensity, higher = more binding, comparable within an allelic series).

CGCGCAGC was tested, and the binding signal (NKX2-5) was 8.72 upbm affinity estimate (log intensity, higher = more binding, comparable within an allelic series).

With ACCAAACC the binding signal (NKX2-5) was 8.9 upbm affinity estimate (log intensity, higher = more binding, comparable within an allelic series).

In the case of CGCCAGGA, the binding signal (NKX2-5) is reported as 8.64 upbm affinity estimate (log intensity, higher = more binding, comparable within an allelic series).

For ACAGCGCC, the binding signal (NKX2-5) was 8.85 upbm affinity estimate (log intensity, higher = more binding, comparable within an allelic series).

GGCAAGCC was tested, and the binding signal (NKX2-5) was 8.92 upbm affinity estimate (log intensity, higher = more binding, comparable within an allelic series).

CACTAAAG was tested, and the binding signal (NKX2-5) was 10.8 upbm affinity estimate (log intensity, higher = more binding, comparable within an allelic series).

ACTAGTAC was tested, and the binding signal (NKX2-5) was 10.7 upbm affinity estimate (log intensity, higher = more binding, comparable within an allelic series).

With AACGGTGG the binding signal (NKX2-5) was 8.98 upbm affinity estimate (log intensity, higher = more binding, comparable within an allelic series).

For GCAACGCA, the binding signal (NKX2-5) was 8.99 upbm affinity estimate (log intensity, higher = more binding, comparable within an allelic series).

In the case of CCCGTCAG, the binding signal (NKX2-5) is reported as 9.04 upbm affinity estimate (log intensity, higher = more binding, comparable within an allelic series).

For GGCTATTA, the binding signal (NKX2-5) was 10.6 upbm affinity estimate (log intensity, higher = more binding, comparable within an allelic series).

With AAGTGAGT the binding signal (NKX2-5) was 11.4 upbm affinity estimate (log intensity, higher = more binding, comparable within an allelic series).

With TCACTCGA the binding signal (NKX2-5) was 10.9 upbm affinity estimate (log intensity, higher = more binding, comparable within an allelic series).

In the case of CCAACGCA, the binding signal (NKX2-5) is reported as 8.96 upbm affinity estimate (log intensity, higher = more binding, comparable within an allelic series).

With CCGCACGG the binding signal (NKX2-5) was 8.62 upbm affinity estimate (log intensity, higher = more binding, comparable within an allelic series).

In the case of CTAGTACA, the binding signal (NKX2-5) is reported as 10.6 upbm affinity estimate (log intensity, higher = more binding, comparable within an allelic series).

With GCCGGCAA the binding signal (NKX2-5) was 8.86 upbm affinity estimate (log intensity, higher = more binding, comparable within an allelic series).

With CACTACAC the binding signal (NKX2-5) was 10.7 upbm affinity estimate (log intensity, higher = more binding, comparable within an allelic series).

With CACTGCCG the binding signal (NKX2-5) was 8.89 upbm affinity estimate (log intensity, higher = more binding, comparable within an allelic series).

For CGACACTC, the binding signal (NKX2-5) was 10.5 upbm affinity estimate (log intensity, higher = more binding, comparable within an allelic series).

In the case of CCTGGGCA, the binding signal (NKX2-5) is reported as 9.12 upbm affinity estimate (log intensity, higher = more binding, comparable within an allelic series).

For TCTGCAGA, the binding signal (NKX2-5) was 9.04 upbm affinity estimate (log intensity, higher = more binding, comparable within an allelic series).

In the case of CCGCAGTC, the binding signal (NKX2-5) is reported as 8.72 upbm affinity estimate (log intensity, higher = more binding, comparable within an allelic series).

ATAAGATG was tested, and the binding signal (NKX2-5) was 10.6 upbm affinity estimate (log intensity, higher = more binding, comparable within an allelic series).

For CACAAGAG, the binding signal (NKX2-5) was 11 upbm affinity estimate (log intensity, higher = more binding, comparable within an allelic series).

In the case of ATAAGTGA, the binding signal (NKX2-5) is reported as 12 upbm affinity estimate (log intensity, higher = more binding, comparable within an allelic series).

ACTCTACT was tested, and the binding signal (NKX2-5) was 10.8 upbm affinity estimate (log intensity, higher = more binding, comparable within an allelic series).

With AACGCGGA the binding signal (NKX2-5) was 8.8 upbm affinity estimate (log intensity, higher = more binding, comparable within an allelic series).

With CGGGTGGC the binding signal (NKX2-5) was 8.57 upbm affinity estimate (log intensity, higher = more binding, comparable within an allelic series).

With AGGCGAGC the binding signal (NKX2-5) was 8.95 upbm affinity estimate (log intensity, higher = more binding, comparable within an allelic series).

For TGCGCGCA, the binding signal (NKX2-5) was 9.1 upbm affinity estimate (log intensity, higher = more binding, comparable within an allelic series).

For GATAATTA, the binding signal (VENTX) was 12.5 upbm affinity estimate (log intensity, higher = more binding, comparable within an allelic series), the binding signal (HOXA4 [1]) was 11 upbm affinity estimate (log intensity, higher = more binding, comparable within an allelic series) and the binding signal (HOXA7 [2]) was 12.2 upbm affinity estimate (log intensity, higher = more binding, comparable within an allelic series). For the same sequence, the binding signal (ALX4 [3]) was 14.4 upbm affinity estimate (log intensity, higher = more binding, comparable within an allelic series), the binding signal (PRRX1 [4]) was 12 upbm affinity estimate (log intensity, higher = more binding, comparable within an allelic series) and the binding signal (HOXB6 [5]) was 10.2 upbm affinity estimate (log intensity, higher = more binding, comparable within an allelic series). The binding signal (ALX4 [6]) was 14.1 upbm affinity estimate (log intensity, higher = more binding, comparable within an allelic series), the binding signal (HOXA2) was 13.9 upbm affinity estimate (log intensity, higher = more binding, comparable within an allelic series) and the binding signal (ALX1 [7]) was 12.3 upbm affinity estimate (log intensity, higher = more binding, comparable within an allelic series). The binding signal (ALX1 [8]) was 11.8 upbm affinity estimate (log intensity, higher = more binding, comparable within an allelic series), the binding signal (HOXA4 [9]) was 14.3 upbm affinity estimate (log intensity, higher = more binding, comparable within an allelic series) and the binding signal (MSX2) was 14.1 upbm affinity estimate (log intensity, higher = more binding, comparable within an allelic series). The binding signal (VAX1 [10]) was 13.8 upbm affinity estimate (log intensity, higher = more binding, comparable within an allelic series), the binding signal (HOXA7 [11]) was 9.01 upbm affinity estimate (log intensity, higher = more binding, comparable within an allelic series) and the binding signal (ALX1 [12]) was 12.8 upbm affinity estimate (log intensity, higher = more binding, comparable within an allelic series). For the same sequence, the binding signal (HOXA4 [13]) was 12.6 upbm affinity estimate (log intensity, higher = more binding, comparable within an allelic series), the binding signal (PRRX1 [14]) was 13.7 upbm affinity estimate (log intensity, higher = more binding, comparable within an allelic series) and the binding signal (VAX1 [15]) was 13.7 upbm affinity estimate (log intensity, higher = more binding, comparable within an allelic series). For the same sequence, the binding signal (HOXB6 [16]) was 12.5 upbm affinity estimate (log intensity, higher = more binding, comparable within an allelic series).
